KB-3-1 cytotox – qHTS assay for MDR1-selective chemotherapeutics: Primary screen using the parental adenocarcinoma cell KB-3-1. KB-3-1 viability, CellTiter-Glo ATP luminescence, 72 h. Potency, µM (series often up to 46.1 µM), most hits filed as cytotoxic. 1.4% of 400,000 active. AID 1347075, 2019; also: % is scaled to controls: 0 for no effect and ±100 for the full control effect; nearly all actives have a fitted effect of over 60% in size
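Cytotoxicity in the drug-sensitive parental line KB-3-1 was scored as loss of CellTiter-Glo luminescence following 72 h incubation with compound. Values come from curve fitting of normalized concentration-response data.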
KB-V1 cytotox – qHTS assay for MDR1-selective chemotherapeutics: Primary screen using the drug-selected MDR subline cells KB-V1 | KB-V1 MDR cells viability, CellTiter-Glo, 72 h | 3.4% of 400,000 active | Potency, µM (top dose mostly 46.1 µM), most hits filed as cytotoxic; also: % is scaled to controls: 0 for no effect and ±100 for the full control effect; nearly all actives have a fitted effect of over 60% in size
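qHTS viability screen in drug-selected KB-V1 MDR cells: 72 h compound treatment at 37 degrees C, ATP luminescence end point.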
HT1080-NT tox – qHTS for induction of synthetic lethality in tumor cells producing 2HG: qHTS for the HT-1080-NT fibrosarcoma cell line. HT-1080-NT fibrosarcoma viability, CellTiter-Glo ATP luminescence, 48 h. Potency, µM (highest dose often 46.1 µM), inactives show at the top dose activity, negative = less viability, actives largely listed as cytotoxic. 1.6% of 360,000 active;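 also: NT is the 2HG producing partner of a matched IDH1 knockdown line; 0% = DMSO-treated cells and -100% = media-only wells without cells; nearly all actives have a fitted effect of over 55% in size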
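Viability by CellTiter-Glo luminescence after 48 h compound exposure at 37C of HT-1080-NT cells (750/well, RPMI, 5% FBS). % activity scaled between DMSO wells and medium-only wells, then curve-fitted and categorized by curve class.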
HT1080 IDH1KD tx – qHTS for induction of synthetic lethality in tumor cells producing 2HG: qHTS for the HT-1080-IDH1KD cell line; 2% of 360,000 active; AID 686971, 2013; Potency, µM (doses to about 46.1 µM), for inactives: at the top dose activity, negative = toxicity, actives largely listed as cytotoxic; HT-1080 IDH1 knockdown viability, ATP luminescence, 48 h;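 also: 0% = DMSO wells and -100% = cell-free medium wells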
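CellTiter-Glo luminescence after 48 h compound exposure at 37 degrees C of IDH1-knockdown HT-1080 cells in 5% FBS RPMI. %Activity scaled between DMSO wells and cell-free media wells, with curves fitted and assigned curve classes.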
MCF10A rereplic – A quantitative high throughput screen for small molecules that induce DNA re-replication in MCF 10a normal breast cells | MCF 10A DNA re-replication, Hoechst nuclear intensity, 48 h | Potency, µM (highest dose often 46.1 µM), for inactives: top-dose activity, positive = re-replication, hits mostly activators | 2.9% of 350,000 active; also: % of control where 0% means no effect; nearly all actives have a fitted effect of over 50% in size
SW480 rerep – A quantitative high throughput screen for small molecules that induce DNA re-replication in SW480 colon adenocarcinoma cells | SW480 DNA re-replication, Hoechst DNA content imaging, 48 h | Potency, µM (titrated, usually from 46.1 µM), for inactives: top-dose re-replication activation, most hits filed as activators | 1.8% of 340,000 active; also: % of control where 0% means no effect; nearly all actives have a fitted effect of over 55% in size
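Compounds, transferred as 23 nL by pin tool, were incubated with cells for 48 hr; DNA content per nucleus was then quantified by Hoechst staining and fluorescence plate imaging.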
* hit, by the source's call; i = inactive; ? = inconclusive; . = no result shown; [ ] = remark or other dose. Hits are enriched below; roughly 8% of the tested compounds scored in any of these assays. Calls follow the shape of the dose curve; as a rule, active = well fitted curve in the direction sought with a large enough effect; inconclusive = small, poorly fitted or top-dose-only effect, or another doubt; inactive = no such curve, though single readings can be large; an effect the other way counts as inactive or inconclusive. Potency is read from the fitted curve at half-maximal effect.

SMILES	KB-3-1 cytotox	KB-V1 cytotox	HT1080-NT tox	HT1080 IDH1KD tx	MCF10A rereplic	SW480 rerep
CCOC(=O)c1c(C)n(C)c2cc(Br)c(C(=O)OC)cc12	?	i	-5.5%	-4.6%	3.6%	-1.6%
O=S(=O)(Nc1ccc(N2CCOCC2)cc1)c1ccccc1	i	i	1.9%	5.2%	-1.2%	0.5%
COc1ccc([C@@H]2[C@@H]3C(=O)N(C(C)(C)C)C(=O)[C@@H]3[C@]3(C)C(=O)N(c4cccc(Cl)c4)C(=O)N23)cc1	i	i	0.2%	-1.9%	?	-17.7%
CS(=O)(=O)N(CC(=O)N1CCc2ccccc2C1)c1ccc(Cl)cc1F	i	i	3.6%	4.4%	3.5%	2.4%
COc1ccccc1-c1cc(C(=O)NC(C)c2ccccc2)no1 (stereo not drawn)	i	20.6µM*	22.5%	?	19.3%	?
Cc1ccc(N/C(N)=N/c2nc(C)cc(N3CCCCC3)n2)c(C)c1	16.4µM*	10.3µM*	14.6µM*	?	18.4µM*	?
CC(Sc1nncs1)C(=O)NC1CCCCC1C (stereo not drawn)	i	i	-3.1%	7.4%	2.8%	-0.3%
Cc1ccc(S(=O)(=O)Nc2ccccc2N2CCCCC2)cc1	?	?	?	?	16.4µM*	?
Cc1ccc(S(=O)(=O)N(CC(=O)NC2CC3CCC2C3)c2ccccc2)cc1 (stereo not drawn)	i	i	-4.3%	-3.7%	.	.
O=C1C=C(Nc2ccc(Cl)cc2Cl)CC(c2ccco2)C1 (stereo not drawn)	6.51µM*	7.31µM*	3.66µM*	2.31µM*	?	16.4µM*
COc1ccc(NC(C)C(=O)N/N=C/c2ccccc2OCc2cccc(Br)c2)cc1 (stereo not drawn)	23.1µM*	?	-26.5%	-17.8%	?	?
CCc1ccc(C2NC(=S)NC3=C2C(=O)N(c2ccccc2OC)C(c2ccc(CC)cc2)N3)cc1 (stereo not drawn)	i	?	1.2%	-3.5%	?	?
CNC(=O)/C(C#N)=C/c1c(N2CCN(c3ccc(OC)cc3)CC2)nc2c(C)cccn2c1=O	i	i	0.0%	-2.9%	20.6µM*	-1.2%
COC(=O)C1CCN(C(=O)NC2CCCCC2)CC1	i	i	7.6%	5.8%[9.24 µM]	-0.2%	1.1%
Cc1ccc2c(Br)cc(Br)c(O)c2n1	.	.	.	.	18.8µM*	-1.6%
CCN(CC)c1ccc(/C=N/NC(=S)NCc2ccc(OC)cc2)cc1	i	i	-7.8%	-17.9%	10.3µM*	?
COc1cc(OC)c(NS(=O)(=O)c2cc(-c3cnc(C4CC4)o3)ccc2C)cc1Cl	i	i	.	.	.	.
Cc1ccc(NC(=O)c2ccc(NC(=O)c3ccccc3)cc2)cc1C	23.1µM*	18.4µM*	?	?	24.1%	?
CC(=O)Nc1ccc(/C=N/NC(N)=S)cc1	.	.	.	.	1.1%	-1.6%
Cn1cc([N+](=O)[O-])c(C(=O)Nc2sc3c(c2C#N)CCC3)n1	?	?	?	-5.0%	3.66µM*	?
COc1ccc(CCNC(=O)C2CC(=O)N(c3ccc(C)cc3)C2)cc1OC (stereo not drawn)	i	i	16.3%	-8.1%	-6.9%	4.0%
CCn1cc(C2=NC(C)CO2)c2ccccc21 (stereo not drawn)	i	i	11.2µM*	10µM*	0.6%	3.9%
O=C(Nc1ccc(Cl)cc1)N1CCCN(Cc2ccc(F)cc2)C1	?	?	?	?	20.6µM*	?
CC(C)(C)OC(=O)N1Cc2ccccc2C[C@H]1C(=O)NCC(=O)Nc1ccc2c(c1)OCCO2	i	i	12.2%	0.0%	1.6%	-16.1%
Cc1ccc(CNC(=O)C2CC(c3cccc(F)c3)=NO2)cc1 (stereo not drawn)	i	?	13.1%	5.5%	5.8µM*	-3.7%
Cc1cc(Cl)ccc1OCC(O)CNCCc1ccc(S(N)(=O)=O)cc1 (stereo not drawn)	i	i	-11.5%	-12.1%	?	?
CN1CCN(C2Cc3cc(F)ccc3Sc3ccc(Cl)cc32)CC1 (stereo not drawn)	i	i	-23.7%	?	20.6µM*	?

Bioassay records as filed in PubChem BioAssay.
